Data on 61 compounds can be found in PubChem BioAssay AID463173 (ICCB-Longwood Screening Facility, Harvard Medical School, 2010).

The whole screen tested about 52,000 compounds, of which about 1,700 (3.3%) were called active. Rule as the data show it: active = survival mostly below about 52% (no sharp cut-off); inactive = mostly above about 56%. The entries come from a sample that favours actives as a whole.

The assay deals with Wild type. The experiment in a line: growth inhibition of S. aureus wild type versus tarO mutant, primary screen, teichoic acid synthesis inhibitors, RN4220, OD600 (AID 463173). Particulars: S. aureus RN4220 wild type/DeltatarO growth, OD600, 18 h, active compounds read low, screened at 18.75 µg/mL (by protocol).
`O=C(Nc1cc(-c2nc3ccccc3o2)ccc1Cl)c1sc2c([N+](=O)[O-])cccc2c1Cl`: the survival was 96% (inactive).
For `COc1ccccc1OCCn1c(NC(=O)c2ccc(Cl)cc2)nc2ccccc21` the value was 80% (inactive).
Take `Fc1ccc(NCc2ccccc2-c2nnc(-c3ccccc3Cl)o2)cc1`: the survival was 89% (inactive).
As for `O=C(CSc1n[nH]c(-c2ccccc2Cl)n1)N1CCN(c2ccccc2F)CC1`, the survival was 123% (inactive).
`O=S(=O)(c1ccc(F)cc1)N(CC(O)Cn1c2ccccc2c2ccccc21)c1ccccc1` (stereo unspecified): the survival was 63% (inactive).
On to `CC(C)C1N(c2ccccc2)CCN1c1ccccc1`, for which the survival is 110% (inactive).
As for `CCOC(=O)c1c(Oc2ccc(OC)cc2)nnc(-c2ccccc2)c1-c1ccccc1`, the survival was 91% (inactive).
Turning to `CONc1nc(NC(C)(C)C)nc(OCC#N)n1`, the survival is 102% (inactive).
In the case of `COc1ccccc1N1CCN(C(=O)c2nc(-c3ccc(C)cc3)n3c2CCCCC3)CC1` it was 85% (inactive).
In the case of `Cc1ccc(NC(=O)Cn2cc(S(=O)(=O)N3CCCC3)c(S(=O)(=O)N3CCCC3)c2)cc1F`, the survival is 126% (inactive).
As to `Cc1ccc2oc(-c3cc(NC(=O)/C=C/c4ccco4)ccc3Cl)nc2c1`, the survival was 25% (inactive).
For `CCn1cc2nc(SCc3c(F)cccc3Cl)n(CCc3ccccc3)c(=O)c2n1` the value was 64% (inactive); for `COc1ccc(C2C(C(N)=O)=C(C)Nc3nc(SCc4ccccc4Cl)nn32)cc1OC` (stereo unspecified), 143% (inactive); for `CCOc1ccc(CNS(=O)(=O)c2ccc3[nH]c(=O)ccc3c2)cc1`, 80% (inactive).
For `Cc1cccc(CS(=O)(=O)c2ncc(Cl)c(C(=O)NCc3ccccc3)n2)c1` the value was 27% (inactive); for `CCOc1ccc(C2Nc3c(C)cccc3-c3cc(C)nn32)cc1` (stereo unspecified), -14% (active).
For the compound `CCOc1ccc(Nc2c(S(=O)(=O)c3ccccc3)cnc3ccc(F)cc23)cc1`, the survival was 61% (inactive).
In the case of `COc1ccc(-c2cc3nccc(-c4cc(Cl)c(C)cc4O)n3n2)cc1` it was 82% (inactive); in that of `Cc1c(Cl)cccc1NC(=O)C1CCN(c2ncnc3c2nc2n3CCCCC2)CC1`, 129% (inactive).
In the case of `CCn1c(O)c(/C=C/c2nc3ccccc3n2CC)sc1=S` it was 108% (inactive); in that of `CCC(C(=O)NC1CCCCC1)n1c(SCc2cccc(F)c2)nc2ccncc21` (stereo unspecified), 124% (inactive).
For `O=C(Nc1c(C(=O)N2CCN(c3ccccc3F)CC2)oc2ccccc12)c1ccco1` the value was 69% (inactive); for `O=C(CSc1nnc(-c2ccccc2)o1)N1CCCc2ccccc21`, 68% (inactive); for `COc1ccc(-c2oc3ncn4nc(COc5cccc(C)c5C)nc4c3c2-c2ccc(OC)cc2)cc1`, 77% (inactive).
`Cc1ccc2c(c1)-c1cc(C)nn1C(c1cc(Br)ccc1O)N2` (stereo unspecified): the survival is 131% (inactive).
Consider `COC(=O)C1CCCc2c1[nH]c1ccc(Cl)cc21` (stereo unspecified), for which the survival was 142% (inactive).
On to `COc1nc(-c2ccccc2)ccc1-c1noc(-c2ccccc2Br)n1`, for which the survival is -2% (active).
Regarding `Cc1ccc2nc(/C(C#N)=C/c3ccc(-c4ccc(F)cc4F)o3)[nH]c2c1`, the survival is 26% (inactive).
With `CN1CCN(C(=O)C(=O)Nc2c3c(nn2-c2ccc(F)cc2)CSC3)CC1`, the survival is 81% (inactive).
For `O=C(CSc1nnc(-c2cccs2)o1)Nc1cccc(C(F)(F)F)c1` the value was 71% (inactive).
For the compound `COc1ccccc1Cn1cc(C(=O)c2ccccc2)c(=O)c2cc(OC)c(OC)cc21`, the survival is 10% (active).
In the case of `CCN(C(=O)CSc1nc(-c2ccccc2)no1)c1cccc(C)c1`, the survival was -2% (active).
For `CCN1CCC(N(Cc2cccc(OC)c2)C(=O)Nc2ccc(C)cc2Cl)CC1` the value was 53% (inactive); for `COc1ccc(NC(=O)Cn2cnc3ccc(S(=O)(=O)N4CCC(C)CC4)cc3c2=O)cc1Cl`, 158% (inactive); for `CC1CCN(C(=O)CSc2c3c(nc4cc(Cl)ccc24)CCCC3)CC1`, 10% (active).
With `Cn1c(=O)c2c(nc(NCCc3ccccc3)n2Cc2ccc(Cl)cc2)n(C)c1=O`, the survival was 74% (inactive).
For `CCS(=O)(=O)Nc1ccc(-c2cn3c(C)csc3n2)cc1`, the survival is 78% (inactive).
As to `COc1cccc(NC(=O)N(Cc2cn(C)c3ccccc23)C2CCCCCC2)c1`, the survival was 0% (active).
With `Cc1ccc(NC(=O)CN2C(=O)CSc3ccc(S(=O)(=O)N4CCCC4)cc32)c(C)c1`, the survival is 98% (inactive).
With `CC(=O)c1ccc(NC(=O)Cn2cc3c(n2)CCCC3)cc1`, the survival was 82% (inactive).
In the case of `COc1ccc(-n2ccnc(NCCc3ccc(Cl)cc3)c2=O)cc1OC` it was 47% (inactive); in that of `CCC(CC)N1CCN(S(=O)(=O)c2ccc(NC(C)=O)cc2)CC1`, 113% (inactive); in that of `COc1ccc(N2CCN(c3ncccc3-c3nc(-c4ccccc4C)no3)CC2)cc1`, 87% (inactive).
In the case of `Cc1ccc(C(=O)n2nc(C)c(S(=O)(=O)N3CCOCC3)c2C)cc1`, the survival was 85% (inactive).
With `Cc1ccccc1Cn1nnc2c(=O)[nH]c(C3CCN(C(=O)c4ccc(F)cc4)CC3)nc21`, the survival was 74% (inactive).
`CCS(=O)(=O)c1nnnn1-c1ccccc1`: the survival was 1% (active).
Regarding `Cc1ccc(CN2c3ccccc3-c3nc(SCC(=O)Nc4c(C)cc(C)cc4C)ncc3S2(=O)=O)cc1`, the survival was 133% (inactive).
For `Cc1ccc(CNC(=O)CN2C(=O)COc3ccc(S(=O)(=O)Nc4ccccc4)cc32)cc1` the value was -6% (active).
With `CCOCCCNC(=O)c1ccc(-c2nc(CS(=O)(=O)c3ccccc3)c(C)o2)cc1`, the survival is 87% (inactive).
Consider `CCOc1ccc(OCC)c(NC(=O)c2cc(CN3CCOCC3)on2)c1`, for which the survival is 72% (inactive).
In the case of `CCOC(=O)CNC(=O)N1CCN(S(=O)(=O)c2ccc3c(ccn3C)c2)CC1` it was 0% (active).
Take `CC(NCc1ccc2c(c1)OCO2)C(=O)NC1CCCCC1` (stereo unspecified): the survival is 103% (inactive).
In the case of `CCOC(=O)c1ccc(NC(=O)CSc2nnc(CNC(=O)c3ccc(OC)cc3)n2CC)cc1`, the survival is 134% (inactive).
Consider `COc1nc(-c2ccc(C)cc2)ccc1-c1noc(-c2ccc(C(C)(C)C)cc2)n1`, for which the survival is 32% (inactive).
In the case of `CCC/C(O)=C1\C(=O)CC(C)(C)CC1=Nc1ccncc1` it was 115% (inactive); in that of `CCc1ccc(-c2cn3c(n2)SCC3)cc1`, 111% (inactive); in that of `CCOCCc1nn2c(=O)cc(COC(=O)CNC(=O)c3cccc(C)c3)nc2s1`, 84% (inactive).
For `CCC(Sc1ncnc2sc3c(c12)CCCC3)C(=O)OC(C)C` (stereo unspecified), the survival is -2% (active).
For `COC(=O)c1c(NC(=O)CCCOc2cccc(C)c2)sc2c1C(C(=O)OC)CC2` (stereo unspecified), the survival is -3% (active).
In the case of `Cc1nn(-c2ccccc2)c(-n2cccc2)c1C(=O)NCc1ccccc1Cl` it was 1% (active); in that of `CCOc1ccccc1C(=O)Nc1c(NC)c2ccccc2oc1=O`, 76% (inactive).
